Compound activity deposited in PubChem BioAssay by National Center for Advancing Translational Sciences (NCATS).
Hits are enriched below; roughly 8.9% of the tested compounds scored in any of these assays.
IMPase Li inh: IMPase inhibition in cells with lithium potentiation. Potency, µM (highest dose often 59.4 µM), usual class: inhibitors. CHO-M1 cells, IP1 TR-FRET (IP-One), carbachol + lithium. AID 1457. 210,000 compounds, 0.35% hits;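 also: IP1 builds up when IMPase is blocked and the TR-FRET signal falls; nearly all actives have a fitted effect of over 50% in size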
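IP1 accumulation measured by competitive TR-FRET in lysed CHO-M1 cells after 30 min compound exposure at 37C, with a small lithium addition to potentiate weak responses. Hill-equation AC50 from ratio and donor-channel data.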
ALOX12 inhib: 12-hLO (ALOX12) enzyme inhibition; P18054; purified 12-hLO, xylenol orange hydroperoxide absorbance; Potency, µM (titrated, usually from 57.1 µM), actives largely listed as inhibitors; 150,000 compounds, 0.12% hits; also: nearly all actives have a fitted effect of over 55% in size
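Hydroperoxide formation by human 12-lipoxygenase from 40 uM arachidonic acid was followed colorimetrically via ferric-xylenol orange complex, using the 573/405 nm absorbance ratio. Enzyme concentration was 150 nM, with 30 min reaction at room temperature.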
NPSR antagonist: blocks cAMP signaling of the human neuropeptide S receptor. Q6W5P4. CHO-NPSR cells, cAMP TR-FRET, antagonist mode. Potency, µM (series often up to 38.3 µM), actives largely listed as inhibitors. 220,000 compounds, 1% hits. AID 1461; also: nearly all actives have a fitted effect of over 50% in size
ALDH1A1 inh: inhibitors of human aldehyde dehydrogenase 1A1; AID 1030; Purified ALDH1A1, NADH fluorescence, propionaldehyde substrate; 220,000 compounds, 7.3% hits; P00352; Potency, µM (highest dose often 75.3 µM), most hits filed as inhibitors; active = well fitted inhibition curve with a large enough effect, not every such curve was filed as active; inconclusive = small, poorly fitted or top-dose-only effect, or another doubt; inactive = no such curve, though single readings can be large or run the other way
Target sequence (P00352 whole entry, looked up): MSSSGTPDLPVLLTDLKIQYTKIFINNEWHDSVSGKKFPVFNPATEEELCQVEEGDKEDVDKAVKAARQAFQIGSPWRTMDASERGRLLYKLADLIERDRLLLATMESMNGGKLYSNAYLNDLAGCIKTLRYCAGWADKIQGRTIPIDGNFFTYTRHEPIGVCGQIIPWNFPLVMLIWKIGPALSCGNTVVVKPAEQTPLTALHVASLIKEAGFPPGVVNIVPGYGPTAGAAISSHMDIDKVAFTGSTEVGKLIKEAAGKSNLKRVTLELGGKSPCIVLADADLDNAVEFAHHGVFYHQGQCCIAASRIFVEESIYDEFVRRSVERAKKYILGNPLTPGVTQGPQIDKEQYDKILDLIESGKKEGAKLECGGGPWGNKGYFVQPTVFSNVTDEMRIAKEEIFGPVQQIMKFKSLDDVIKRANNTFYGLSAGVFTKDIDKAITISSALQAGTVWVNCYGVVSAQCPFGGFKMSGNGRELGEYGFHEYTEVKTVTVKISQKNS
IMPase inh: membrane-permeable compound that blocks inositol monophosphatase. CHO-M1 cells, IP1 accumulation, HTRF TR-FRET ratio. AID 901. inhibition (IP1 accumulation), % at 46.1 µM. P97697. 120,000 tested, under 10 active; active = well fitted curve in the direction sought with a large enough effect in the signal ratio, not every such curve was filed as active; inconclusive = small, poorly fitted or top-dose-only effect, or a change in a side signal; inactive = no such curve, though single readings can be large or run the other way; the % refers to the signal ratio;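 also: cells stimulated with carbachol in lithium chloride buffer; higher means more IMPase inhibition seen as more IP1 and lower FRET ratio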
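Carbachol-driven Gq signalling in CHO-M1 cells (2000/well) generates IP1. Compounds that block IMPase raise IP1 and so reduce the FRET signal from Eu-anti-IP1 and d2-IP1 after a 10 min room-temperature lysis.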
HPGD inh: blocks human HPGD enzyme activity; purified HPGD, NADH fluorescence kinetic, PGE2 substrate; Potency, µM, usual class: inhibitors; 150,000 compounds, 4.3% hits; AID 894; active = well fitted inhibition curve with a large enough effect, not every such curve was filed as active; inconclusive = small, poorly fitted or top-dose-only effect, or another doubt; inactive = no such curve, though single readings can be large or run the other way
Target sequence (P15428 whole entry, looked up): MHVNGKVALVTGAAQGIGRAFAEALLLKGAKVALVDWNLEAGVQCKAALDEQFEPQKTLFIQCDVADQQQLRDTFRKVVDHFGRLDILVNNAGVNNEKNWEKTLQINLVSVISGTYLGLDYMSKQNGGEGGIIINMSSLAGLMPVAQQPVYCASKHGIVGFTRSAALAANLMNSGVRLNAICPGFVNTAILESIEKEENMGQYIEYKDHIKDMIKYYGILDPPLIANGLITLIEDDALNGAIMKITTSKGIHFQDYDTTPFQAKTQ
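NADH formation kinetics: reaction with 30 uM PGE2 and 1 mM NAD+ (final), 20 nM enzyme, Tris-HCl pH 8 with Tween 20, after 15 min compound preincubation at room temperature. Fluorescence change, last versus first of five reads.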
Of the large screens only hits and unclear results are named; the others gave an inactive call. Unless noted, calls follow the shape of the dose curve; as a rule, active = well fitted curve in the direction sought with a large enough effect; inconclusive = small, poorly fitted or top-dose-only effect, or another doubt; inactive = no such curve, though single readings can be large; an effect the other way counts as inactive or inconclusive.

O=C1OC(c2ccccc2)=NC12CC2c1ccc(Cl)cc1 (configuration not stated)	NPSR antagonist inconclusive, ALDH1A1 inh 28µM, HPGD inh 28µM (no result: IMPase inh)
CCOC(=O)c1c(CSc2nc(C)cc(C)c2C#N)n(C)c2cc(Br)c(OC(C)=O)cc12	none (no result: IMPase inh)
CCC1CCC/C1=N\NC(=O)CCC(=O)Nc1ccccc1Cl (configuration not stated)	none (no result: IMPase inh)
O=C(CSc1nc2ccc(Nc3nc(N4CCOCC4)nc(N4CCOCC4)n3)cc2s1)N1CCOCC1	HPGD inh 22µM (no result: IMPase inh)
CN(C)c1ccc(/C=N/Nc2ccc(-n3ccnc3)nn2)cc1	ALDH1A1 inh 7.9µM
C/C=C/Cn1c(SCCCc2ccccc2)nc2c1c(=O)[nH]c(=O)n2C	ALDH1A1 inh inconclusive
CC(C)Oc1ccc(C2C(C(=O)c3ccco3)=C(O)C(=O)N2Cc2cccnc2)cc1 (configuration not stated)	IMPase Li inh inconclusive, IMPase inh inconclusive
CCCN1Cc2cccc(C(=O)NC(C)c3cccs3)c2C1=O (configuration not stated)	ALDH1A1 inh 4µM
CCCCCCOC(=O)CCc1c(C)nc(N)[nH]c1=O	none
COCCOC(=O)C1=C(C)NC(=O)NC1c1ccc(-c2cc(Cl)ccc2Cl)o1 (configuration not stated)	ALDH1A1 inh 3.2µM (no result: ALOX12 inhib, IMPase inh, HPGD inh)
COc1ccccc1NS(=O)(=O)c1ccc(O)c(C(N)=O)c1	ALDH1A1 inh inconclusive
Cc1c(CCOC(=O)c2cc([N+](=O)[O-])cc([N+](=O)[O-])c2)sc[n+]1CC(=O)c1ccccc1	NPSR antagonist 10µM (no result: ALOX12 inhib, IMPase inh, HPGD inh)
COC(=O)Cn1c(O)c(N=NC(=O)c2ccc3c(c2)OCO3)c2ccccc21	ALDH1A1 inh 1.8µM (no result: ALOX12 inhib, IMPase inh, HPGD inh)
COc1cccc(N2C(=O)CC(NNC(=O)c3cccs3)C2=O)c1 (configuration not stated)	none (no result: IMPase inh)
CCN(CC)C(=O)C1CCCN(Cc2ccccc2F)C1 (configuration not stated)	none
CN(C)C(=O)c1cc2cc([N+](=O)[O-])ccc2s1	none
COC(=O)c1ccccc1N1C(=O)C2C(C1=O)C1C=CC2C12CC2 (configuration not stated)	none
Cc1onc(C(=O)Nc2sc3c(c2C#N)CCCC3)c1[N+](=O)[O-]	ALDH1A1 inh 7.08µM (no result: ALOX12 inhib, IMPase inh, HPGD inh)
CCOC(=O)CNC(=O)CSc1nc(-c2ccccc2)ns1	ALDH1A1 inh 25µM (no result: ALOX12 inhib, IMPase inh, HPGD inh)
CCCC(=O)Nc1sc2c(c1C#N)CCCC2	ALDH1A1 inh inconclusive
O=C(CSc1nccc(-c2cccs2)n1)Nc1cccc(Cl)c1Cl	ALDH1A1 inh inconclusive (no result: IMPase Li inh, ALOX12 inhib, IMPase inh, HPGD inh)
COc1ccc(-c2nc(SCC(=O)Nc3cc(C)on3)n[nH]2)cc1	none
S=c1[nH]nc(Nc2ccccc2Cl)s1	ALDH1A1 inh 1.41µM (no result: ALOX12 inhib, IMPase inh, HPGD inh)
O=C(CN1C(=O)S/C(=C\C=C\c2ccccc2)C1=O)Nc1ccc(C(=O)O)cc1	ALDH1A1 inh 13µM (no result: IMPase Li inh, ALOX12 inhib, IMPase inh, HPGD inh)
Nc1cc2c(cc1O)CCCC2	ALDH1A1 inh 2.2µM (no result: ALOX12 inhib, IMPase inh, HPGD inh)
CCc1sc(C(C2C(=O)CC(C)(C)CC2=O)C2C(=O)CC(C)(C)CC2=O)cc1[N+](=O)[O-]	NPSR antagonist inconclusive, ALDH1A1 inh 14µM (no result: ALOX12 inhib, IMPase inh, HPGD inh)
O=C1N/C(=C/c2ccc(Br)s2)C(=O)N1c1ccccc1	none (no result: ALOX12 inhib, IMPase inh, HPGD inh)
Cc1ccc(NC(=O)CCc2c(C)nc3ncnn3c2C)cc1	none
O=C(CSc1nc2ccc(Cl)cc2[nH]1)N1CCN(C(=O)c2ccco2)CC1	ALDH1A1 inh 22µM
COc1ccc(CNC(=O)COC(=O)c2ccccc2OCC(=O)Nc2ccc(SC(F)F)cc2)cc1	none (no result: IMPase Li inh, ALOX12 inhib, ALDH1A1 inh, IMPase inh, HPGD inh)
O=C(Nc1ccc(F)cc1)NC1CCN(Cc2nnnn2Cc2ccco2)CC1	ALDH1A1 inh 18µM
COC(=O)c1sc(N2C(=O)C(O)=C(C(=O)c3ccc(C)o3)C2c2ccc(F)cc2)nc1C (configuration not stated)	IMPase Li inh 7.9µM, ALDH1A1 inh inconclusive, IMPase inh inconclusive, HPGD inh 8.9µM
Cn1c(SCc2ccccc2Cl)nnc1-c1cnccn1	none
Cc1cc(Sc2nccn2C)ncc1[N+](=O)[O-]	ALDH1A1 inh inconclusive (no result: IMPase inh)
Cc1cccc(N2C(=O)CN(Cc3sccc3C)C2=S)c1	HPGD inh 14µM (no result: IMPase inh)
COC(=O)c1cccc(NC(=O)c2ccc3c(c2)C(=O)N(CC2CCCO2)C3=O)c1 (configuration not stated)	ALDH1A1 inh 1.4µM
COc1ccc(-c2nc(SCC(=O)Nc3ccccc3)c(-c3ccc(F)cc3)[nH]2)cc1OC	none (no result: IMPase Li inh, ALOX12 inhib, NPSR antagonist, ALDH1A1 inh, HPGD inh)
COc1cccc(C2C(C(=O)c3sc(C)nc3C)=C(O)C(=O)N2CCN2CCOCC2)c1 (configuration not stated)	IMPase Li inh inconclusive, ALDH1A1 inh 20µM
CC(C)(C)n1nnnc1C(c1cccnc1)N1CCN(C(=O)c2ccco2)CC1 (configuration not stated)	NPSR antagonist inconclusive
COc1ccc(S(=O)(=O)N(CC(=O)Nc2ccc(S(=O)(=O)N3CCOCC3)cc2)Cc2ccc(F)cc2)cc1	ALDH1A1 inh inconclusive (no result: IMPase inh)
CS(=O)(=O)N1N=C(c2ccccc2)CC1c1ccc2c(c1)OCO2 (configuration not stated)	ALDH1A1 inh 2.4µM (no result: IMPase inh)
CCOc1cc(C2C(C(=O)c3ccco3)=C(O)C(=O)N2CCc2ccccc2)ccc1O (configuration not stated)	none
CCCCn1c(CCC(=O)O)nc2c1c(=O)[nH]c(=O)n2CCC	none
CCOC(=O)COc1ccc(S(=O)(=O)N2CCN(c3ccc(F)cc3)CC2)cc1	NPSR antagonist inconclusive
COc1ccccc1NC(=O)C1=C(C)Nc2nc(-c3ccccc3)nn2C1c1ccccn1 (configuration not stated)	none
Cc1ccc(-n2ncc3c(NCc4cccnc4)ncnc32)c(C)c1	ALDH1A1 inh inconclusive, HPGD inh inconclusive (no result: IMPase inh)
O=C(c1cc(-c2ccco2)on1)N1CCc2ccccc2C1	NPSR antagonist inconclusive, ALDH1A1 inh 7.9µM, IMPase inh inconclusive, HPGD inh 11µM
O=C(CC1SC2=NCCN2C1=O)Nc1ccc(Br)cc1 (configuration not stated)	none (no result: IMPase inh)
CCCn1c(=O)c2c(c3ccccc31)OC(C)C(=O)N2 (configuration not stated)	none
Cc1cccc(-c2nnc(SCC3CNC(=O)O3)n2-c2ccc(Cl)cc2)c1 (configuration not stated)	ALDH1A1 inh 1.4µM (no result: IMPase inh)
CC1=C(C(=O)OCC2CCCO2)C(c2ccc(C)o2)C2=C(CC(c3ccc(N(C)C)cc3)CC2=O)N1 (configuration not stated)	ALDH1A1 inh 10µM
CCOc1ccc(Oc2c(/C=N/NC(C)=O)c(C)nn2-c2ccccc2)cc1	none
Cc1nn(Cc2ccccc2Cl)c(C)c1NC(=O)c1ccn(C)n1	none (no result: IMPase inh)
O=S(=O)(c1ccc(NC(=S)NC2CCCC2)cc1)N1CCCC1	ALDH1A1 inh 14µM (no result: ALOX12 inhib, IMPase inh, HPGD inh)
NS(=O)(=O)c1ccc(NC(=S)NC2CCCC2)cc1	ALDH1A1 inh inconclusive, HPGD inh 14µM (no result: IMPase inh)
NNC1=N[C@H]2CS(=O)(=O)C[C@H]2S1	NPSR antagonist inconclusive
c1ccc(OCc2nn3c(Cn4cnc5ccccc54)nnc3s2)cc1	ALDH1A1 inh 19µM, HPGD inh 11µM
